Source: ChEMBL document CHEMBL3988442, “University of Dundee, Small-Polar-MMV Screening Library” (2021)

Molecular target: T1, Aspartate--tRNA(Asp/Asn) ligase (Mycobacterium tuberculosis (strain ATCC 25618 / H37Rv)) (UniProt P9WFW3); also: in the data most compounds retested in dose-response had high values
T1 sequence (whole entry): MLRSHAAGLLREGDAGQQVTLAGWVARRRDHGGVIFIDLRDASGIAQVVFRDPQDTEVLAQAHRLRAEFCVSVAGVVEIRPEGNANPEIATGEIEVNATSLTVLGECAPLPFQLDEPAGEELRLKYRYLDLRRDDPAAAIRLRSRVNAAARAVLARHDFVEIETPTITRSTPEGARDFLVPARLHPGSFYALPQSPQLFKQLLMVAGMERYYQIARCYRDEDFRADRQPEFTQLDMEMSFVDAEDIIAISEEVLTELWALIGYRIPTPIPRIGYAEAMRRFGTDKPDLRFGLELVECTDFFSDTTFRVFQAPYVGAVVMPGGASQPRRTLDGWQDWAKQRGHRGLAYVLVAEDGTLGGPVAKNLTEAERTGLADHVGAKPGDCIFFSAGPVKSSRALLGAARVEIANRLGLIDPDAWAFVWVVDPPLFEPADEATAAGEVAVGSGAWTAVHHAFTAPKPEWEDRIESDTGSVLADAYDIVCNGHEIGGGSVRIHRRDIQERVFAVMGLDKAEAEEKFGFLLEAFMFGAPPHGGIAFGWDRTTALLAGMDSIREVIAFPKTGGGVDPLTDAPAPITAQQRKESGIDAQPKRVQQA
Experiment: Assay for Asp RNA synthetase-1 from Mycobacterium tuberculosis
Format: functional
Parameters: scale not given: direction of the effect not stated beside the values
Conditions: 30 µM

Structure (SMILES) | Percent Effect [%]
Cc1cnn(CCC(=O)N2CCC(Nc3cccnn3)CC2)c1 | 1.38
Cc1nc(C)n(C2CCCN(C(=O)CCCn3ccnc3)C2)n1 (stereo not given) | -0.127
CC(NC1(CNC(=O)CC(C)(C)C)CCOCC1)c1ccccc1 (stereo not given) | 9.41
CN(C)CC1CN(Cc2ccsc2)Cc2nccn2C1 (stereo not given) | 4.71
Cc1cccc(CNC(CN2CCN(C)CC2)c2ccccc2)c1 (stereo not given) | 3.03
COc1cc2nc(C)n(CC(=O)O)c(=O)c2cc1OC | 1.68
CN(C(=O)Cn1nc(-c2cccs2)ccc1=O)C1CCS(=O)(=O)C1 (stereo not given) | 1.02
c1ccc(CN2CC[C@@H]3O[C@@H](COCC4CCOCC4)CC[C@@H]32)nc1 | 7.81
NC(=O)c1ccc(NC(=O)CCN2CCCC(N3CCCC3)C2)cc1 (stereo not given) | -4.91
COc1ccc(C)cc1NC(=O)Nc1cnc(N2CCN(C)CC2)nc1 | 0.539
Cc1cnccc1N1CCCN(C(=O)CCCS(N)(=O)=O)CC1 | -1.55
CCC1CN(Cc2ccccc2)CCN1Cc1nnc(C2CCC2)o1 (stereo not given) | -4.92
CCc1nc(C2CCCN2C(=O)c2nc(C)n3ccccc23)no1 (stereo not given) | -1.96
CC(C)NC(=O)N1CCC2(CC(=O)N(c3cccc(C#N)c3)C2)C1 (stereo not given) | 5.75
O=C(C1CCC1)N1CCN(Cc2ccsc2)[C@H]2CS(=O)(=O)C[C@H]21 | -4.67
CCc1csc(C2CCCN(C(=O)c3ccnc(N(C)C)c3)C2)n1 (stereo not given) | 1.86
Fc1ccc(CN2CCCN(Cc3cscn3)CC2)cc1 | 1.87
CNc1cc(N2CCCC2CNCc2c[nH]nc2C(C)(C)C)ncn1 (stereo not given) | 1.25
Cc1ccoc1C(=O)N1CCO[C@H]2[C@H](OCC3CCOCC3)CC[C@@H]21 | -4.72
COc1cc(CN2CC[C@@]3(CCCO3)[C@@H](O)C2)ccc1F | 4.99

Structure (SMILES) | Percent Effect [%]
Cc1nccn1C1CCCN(C(=O)COCC(F)(F)F)C1 (stereo not given) | -1.01
O=C(NCc1ccco1)c1nn(C2CCS(=O)(=O)C2)c2c1CCCC2 (stereo not given) | -2.28
Cc1ccc(CC(=O)N2CCOC(c3nc(C(C)(C)C)n[nH]3)C2)cn1 (stereo not given) | -0.39
Cc1cc(C)n(CC2CCCCN2C(=O)c2ccc3c(c2)OCO3)n1 (stereo not given) | -5.57
CC(C)C(Sc1nnnn1C1CC1)C(=O)NCc1cccnc1 (stereo not given) | -3.1
CCC1CN(CC(=O)N2CCC2)CCN1CCOC (stereo not given) | 7.2
Cc1nc(C)n(C2CCCN(C(=O)Cc3cccnc3)C2)n1 (stereo not given) | -4.24
Cc1nnc2n1CCN(C(=O)c1cc(Cl)c(Cl)n1C)C2 | -1.68
Cc1noc(CN2CCN(CC(C)O)CC2)n1 (stereo not given) | -2.18
COCCCN1CCC(NC(=O)C(C)C)CC1 | -2.37
CC(=O)NCC1CCN(C(=O)c2csc(-c3ccc(C)cc3C)n2)CC1 | 5.3
Cc1ccc(CN2CCc3ncnc(-c4ccc(F)cc4)c3CC2)o1 | 5.12
COC(=O)CS(=O)(=O)CCC(=O)N1CCCC1c1ccsc1 (stereo not given) | -1.34
COC(=O)CNC(=O)CSCc1nc(O)c2cc(C(C)C)sc2n1 | -0.639
Cc1cc(OCC(=O)N2CCCC(c3ccn[nH]3)C2)no1 (stereo not given) | -5.07
CCCc1nc(CN2CCOC(Cn3cncn3)C2)no1 (stereo not given) | 0.917
Cc1nc2c(c(N3CC=CC3)n1)CCN(Cc1ccoc1)CC2 | -8.35
O=C(NC[C@@H]1CCCN1)c1cc(COc2cccc(C(F)(F)F)c2)[nH]n1 | 1.98
CC(=O)N(Cc1ncc(C)o1)C1CCN(CCNC2CCCCC2)C1 (stereo not given) | 1.34
Cc1nn(C)c(C)c1C1CCCN1Cc1nc(-c2ccco2)no1 (stereo not given) | -6.56

Molecular target: Shiga toxin 2 (Escherichia coli O157:H7) (UniProt P09385+P09386)
Experiment: E. coli 0.157:H7 Shiga Toxin SOP - stx2 screening assay
Format: functional
Parameters: scale not given: direction of the effect not stated beside the values
Conditions: 30 µM

Structure (SMILES) | Percent Effect [%]
Cc1cnn(CCC(=O)N2CCC(Nc3cccnn3)CC2)c1 | 16.1
Cc1nc(C)n(C2CCCN(C(=O)CCCn3ccnc3)C2)n1 (stereo not given) | -12.7
CC(NC1(CNC(=O)CC(C)(C)C)CCOCC1)c1ccccc1 (stereo not given) | 20.8
CN(C)CC1CN(Cc2ccsc2)Cc2nccn2C1 (stereo not given) | -1.56
Cc1cccc(CNC(CN2CCN(C)CC2)c2ccccc2)c1 (stereo not given) | -5.1
COc1cc2nc(C)n(CC(=O)O)c(=O)c2cc1OC | -6.96
CN(C(=O)Cn1nc(-c2cccs2)ccc1=O)C1CCS(=O)(=O)C1 (stereo not given) | -35.1
c1ccc(CN2CC[C@@H]3O[C@@H](COCC4CCOCC4)CC[C@@H]32)nc1 | -21.9
NC(=O)c1ccc(NC(=O)CCN2CCCC(N3CCCC3)C2)cc1 (stereo not given) | 24.7
COc1ccc(C)cc1NC(=O)Nc1cnc(N2CCN(C)CC2)nc1 | -18.8
Cc1cnccc1N1CCCN(C(=O)CCCS(N)(=O)=O)CC1 | -11.6
CCC1CN(Cc2ccccc2)CCN1Cc1nnc(C2CCC2)o1 (stereo not given) | -9.86
CCc1nc(C2CCCN2C(=O)c2nc(C)n3ccccc23)no1 (stereo not given) | -2.42
CC(C)NC(=O)N1CCC2(CC(=O)N(c3cccc(C#N)c3)C2)C1 (stereo not given) | 8.35
O=C(C1CCC1)N1CCN(Cc2ccsc2)[C@H]2CS(=O)(=O)C[C@H]21 | -39.6
CCc1csc(C2CCCN(C(=O)c3ccnc(N(C)C)c3)C2)n1 (stereo not given) | -14.7
Fc1ccc(CN2CCCN(Cc3cscn3)CC2)cc1 | 2.42
CNc1cc(N2CCCC2CNCc2c[nH]nc2C(C)(C)C)ncn1 (stereo not given) | -11.5
Cc1ccoc1C(=O)N1CCO[C@H]2[C@H](OCC3CCOCC3)CC[C@@H]21 | -15.8
COc1cc(CN2CC[C@@]3(CCCO3)[C@@H](O)C2)ccc1F | 3

Structure (SMILES) | Percent Effect [%]
Cc1nccn1C1CCCN(C(=O)COCC(F)(F)F)C1 (stereo not given) | -10.2
O=C(NCc1ccco1)c1nn(C2CCS(=O)(=O)C2)c2c1CCCC2 (stereo not given) | 8.96
Cc1ccc(CC(=O)N2CCOC(c3nc(C(C)(C)C)n[nH]3)C2)cn1 (stereo not given) | -0.658
Cc1cc(C)n(CC2CCCCN2C(=O)c2ccc3c(c2)OCO3)n1 (stereo not given) | -5.42
CC(C)C(Sc1nnnn1C1CC1)C(=O)NCc1cccnc1 (stereo not given) | -4.91
CCC1CN(CC(=O)N2CCC2)CCN1CCOC (stereo not given) | 9.62
Cc1nc(C)n(C2CCCN(C(=O)Cc3cccnc3)C2)n1 (stereo not given) | 1.27
Cc1nnc2n1CCN(C(=O)c1cc(Cl)c(Cl)n1C)C2 | 8.23
Cc1noc(CN2CCN(CC(C)O)CC2)n1 (stereo not given) | -6.53
COCCCN1CCC(NC(=O)C(C)C)CC1 | -36.2
CC(=O)NCC1CCN(C(=O)c2csc(-c3ccc(C)cc3C)n2)CC1 | 14
Cc1ccc(CN2CCc3ncnc(-c4ccc(F)cc4)c3CC2)o1 | -19.5
COC(=O)CS(=O)(=O)CCC(=O)N1CCCC1c1ccsc1 (stereo not given) | -0.403
COC(=O)CNC(=O)CSCc1nc(O)c2cc(C(C)C)sc2n1 | -7.38
Cc1cc(OCC(=O)N2CCCC(c3ccn[nH]3)C2)no1 (stereo not given) | 2.75
CCCc1nc(CN2CCOC(Cn3cncn3)C2)no1 (stereo not given) | -23.1
Cc1nc2c(c(N3CC=CC3)n1)CCN(Cc1ccoc1)CC2 | -69.4
O=C(NC[C@@H]1CCCN1)c1cc(COc2cccc(C(F)(F)F)c2)[nH]n1 | -15.7
CC(=O)N(Cc1ncc(C)o1)C1CCN(CCNC2CCCCC2)C1 (stereo not given) | -30.8
Cc1nn(C)c(C)c1C1CCCN1Cc1nc(-c2ccco2)no1 (stereo not given) | -26.9
